Assay in all cases: cross-link between two proteins; cross-linking mass spectrometry
Assay [1] has as its target Acyl carrier protein, mitochondrial (UniProt P52505).
Assay [2] has as its target NADH dehydrogenase [ubiquinone] 1 beta subcomplex subunit 11, mitochondrial (UniProt Q8HXG5).
Assay [3] addresses T1, Cytochrome b-c1 complex subunit 2, mitochondrial (UniProt P23004).
T1 sequence: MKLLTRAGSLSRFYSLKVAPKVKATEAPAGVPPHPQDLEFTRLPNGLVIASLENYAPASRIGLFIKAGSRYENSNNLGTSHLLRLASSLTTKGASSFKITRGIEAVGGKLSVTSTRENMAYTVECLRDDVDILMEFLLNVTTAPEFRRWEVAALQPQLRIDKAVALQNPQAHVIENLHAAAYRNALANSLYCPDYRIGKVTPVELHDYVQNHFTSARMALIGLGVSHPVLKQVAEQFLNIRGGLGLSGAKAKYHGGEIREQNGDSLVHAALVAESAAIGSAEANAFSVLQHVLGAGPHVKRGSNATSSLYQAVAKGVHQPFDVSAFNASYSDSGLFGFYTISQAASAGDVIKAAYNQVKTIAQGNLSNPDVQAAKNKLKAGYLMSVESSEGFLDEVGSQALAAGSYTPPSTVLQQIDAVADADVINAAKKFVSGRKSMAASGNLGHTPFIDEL

In assay [4] the target is NADH dehydrogenase [ubiquinone] 1 alpha subcomplex subunit 9, mitochondrial (UniProt P34943).
Chain of NADH dehydrogenase [ubiquinone] 1 alpha subcomplex subunit 9, mitochondrial (P34943 whole entry, one chain of several): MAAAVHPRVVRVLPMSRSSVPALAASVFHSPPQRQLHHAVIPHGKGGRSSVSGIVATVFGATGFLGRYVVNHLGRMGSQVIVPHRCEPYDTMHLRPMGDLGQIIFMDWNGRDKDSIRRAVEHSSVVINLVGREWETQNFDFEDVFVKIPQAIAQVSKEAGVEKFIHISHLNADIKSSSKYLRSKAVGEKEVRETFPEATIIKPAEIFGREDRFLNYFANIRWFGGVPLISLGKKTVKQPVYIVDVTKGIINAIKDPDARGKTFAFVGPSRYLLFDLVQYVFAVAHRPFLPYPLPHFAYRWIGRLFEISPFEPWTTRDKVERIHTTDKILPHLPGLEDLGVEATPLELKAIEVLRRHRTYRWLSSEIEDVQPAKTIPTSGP

Chain of NADH dehydrogenase [ubiquinone] 1 beta subcomplex subunit 11, mitochondrial (Q8HXG5 whole entry, one chain of several): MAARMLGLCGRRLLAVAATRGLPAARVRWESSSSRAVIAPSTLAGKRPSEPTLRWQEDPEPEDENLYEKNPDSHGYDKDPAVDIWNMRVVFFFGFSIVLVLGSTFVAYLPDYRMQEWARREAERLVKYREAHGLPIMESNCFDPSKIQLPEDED

For G5E543, the “listed as a hit” value in assay [1] and in assay [2] was “yes” each time.

As for A0A3Q1MBD7, in assay [3], the “listed as a hit” value was “yes”.

In the case of A8WFQ0, the “listed as a hit” value in assay [4] is “yes”.

The values above are taken from paper PMC7883291.
